# High-throughput results from PubChem BioAssay.
# The entries come from a sample that favours hits as a whole.
# Pf Dd2 inh: qHTS Primary assay for Inhibitors of Plasmodium falciparum Dd2 growth in vitro | 120,000 compounds, 4.3% hits | AID 1347417, 2020 | P. falciparum Dd2 growth, SYBR Green, 72 h | Potency, µM (doses to about 28.9 µM), most hits filed as inhibitors; active = well fitted inhibition curve with a large enough effect; also: nearly all actives have a fitted effect of over 65% in size
#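 Infected erythrocytes (Dd2, 0.3% parasitemia, 2.5% hematocrit final) are added to compound in RPMI-1640/Albumax II medium, grown 72 h at 37C in low oxygen, then lysed with saponin/Triton-X containing SYBR Green and read by fluorescence.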
# Numbers stand for hits; n = inactive; ! = not active in a repeat.
SMILES,Pf Dd2 inh
COc1cc(C2Nc3c(C)cc(C)cc3-c3cc(C)nn32)cc(OC)c1O (stereo not drawn),n
CCOC(=O)c1c(C)[nH]c(CCC(=O)NCCCN2CCN(c3ccccc3F)CC2)c1C,11.2µM
CCc1ccc(NC(=O)Cn2nc3n(c2=O)CCCCC3)cc1,n
C=CCCC(CN1CCOCC1)Oc1ccc(-c2ccccc2)nn1 (stereo not drawn),n
COCc1noc([C@@H]2CN(C(=O)CCc3nc4ccccc4[nH]3)C[C@H]2C(N)=O)n1,n
CC1=C[C@@H](CNS(C)(=O)=O)[C@H](C(C)C)C[C@H]1Cc1nnc(-c2cncn2C)o1,n
COCC(=O)NC[C@H]1C[C@@H]2CCN1C[C@@H]2c1cc(-c2ccccc2OC)nc(C)n1,n
C[C@@H](NC(=O)c1cccnc1)c1onc(-c2ccc(F)cc2)c1C(=O)O,n
Cc1ncccc1C(=O)N1[C@H]2CC[C@@H]1c1cnc(-c3ccc(F)cc3)nc1C2,n
Cc1cc(-c2nc3ncccc3[nH]2)c(C)[nH]1,28µM!
Cc1ccc(CN(Cc2ccco2)C(=O)COc2ccc(C)c(C)c2)cc1,n
CCOc1ccccc1C(=O)Nc1ccc2nc3c(c(Nc4ccc(OC)c(OC)c4)c2c1)CCCC3,1.1µM
Cc1cccc([C@H]2C[C@@H](O)[C@@H](O)[C@@H]2NCC2CCCC2)c1,n
CCOc1ccc(NC(=O)C2CCN(C(=O)N3CC(C)Oc4ccc(Cl)cc43)CC2)cc1 (stereo not drawn),12.6µM
O=C(c1cccnc1)N1CCn2ncc(C(=O)N3CCOCC3)c2C1,n
COc1ccc(N2CC3CCC(C2)N3[S+](C)(=O)[O-])cc1,n
Cc1nc(-c2ccc(N(C)C)cc2)cc([C@H]2CN3CC[C@H]2C[C@@H]3CNC(=O)c2ccccc2)n1,3.16µM
Cc1ccc2c(c1)-c1c(c(C(=O)N3CCN(c4cc(Cl)ccc4C)CC3)nn1C)CS2,10µM
Cc1oc(-c2ccccc2F)nc1CSCC(=O)N1CCN(c2ccccc2)CC1,n
O=C(C1CC1)N1CCC(c2nc(C3CCOCC3)no2)C1 (stereo not drawn),n
CCCCc1ccc(NC(=O)CN2C(=O)NC3(CCOCC3)C2=O)cc1,n
CCOc1ccc(CCNc2ncnc3onc(-c4ccc(Cl)cc4)c23)cc1OCC,n
CCOc1ccc(NC(=O)c2ccc(-c3ccccc3)s2)cc1,n
CNC(=O)[C@@H]1C[C@@H](NC(=O)c2ccc3n[nH]nc3c2)CN1C(=O)CSC,n
COc1ccc(-c2noc(-c3cccn3CC(=O)N3CCN(c4ccccc4F)CC3)n2)cc1F,2.5µM
SMILES,Pf Dd2 inh
CN(C)c1ccc(Nc2nc3ccccc3n3nnnc23)cc1,7.94µM
Cc1ccc(-n2nc(C(=O)N3CCN(c4cc(Cl)ccc4C)CC3)c(=O)n(C)c2=O)cc1,10µM
O=C(NC1C[C@H]2CC[C@@H](C1)N2C(=O)c1ccc(C(F)(F)F)cc1)c1ccncc1 (stereo partly drawn),n
Cc1cc(OCC(=O)N(Cc2ccc(N(C)C)cc2)Cc2ccco2)cc(C)c1Cl,n
COc1cccc(N2C(=O)N(Cc3ccc(C#N)cc3)c3ccccc3S2(=O)=O)c1,n
O=C(CSCc1ccc(F)cc1)N1CCN(c2ccccc2F)CC1,n
COc1ccc(CNC(=O)O[C@H]2COCCN(c3nc4ccccc4s3)C2)cc1,n
CCc1nc2c(=O)n(CC(=O)NCCC3=CCCCC3)nc(C)c2s1,n
C=CCCC(CN1CCCC1)Oc1ccc(-c2ccccc2)nn1 (stereo not drawn),11.2µM
COc1ccccc1OCCNC(=O)C1CCN(c2cn[nH]c(=O)c2)C1 (stereo not drawn),n
Cc1nc(-c2ccccc2)cc([C@H]2CN3CC[C@H]2C[C@@H]3CNC(=O)C2CC2)n1,n
CN(Cc1ccccc1)c1ncccc1CNc1ccc(C#N)cn1,n
O=C(c1c[nH]c2cccnc12)N1CCOCC1,n
O=S(=O)(NC[C@H]1C[C@@H]2CCN1C[C@@H]2CN1CCc2ccccc21)c1ccc(Cl)cc1,n
Cc1ccc(CCNC(=O)c2ccc(Nc3nc4ccccc4n4nnnc34)cc2)cc1,n
COCCNC(=O)CN1CCCc2nc(C3CC3)ncc2C1=O,n
COc1ccc(OC)c(NC(=O)Cn2cccc2-c2nc(-c3ccc(OC)c(F)c3)no2)c1,n
CN1CCCCCC(O)c2cc(C(=O)NCCc3c[nH]c4ccccc34)ccc21 (stereo not drawn),12.6µM
Cc1ccc(-c2c(C(=O)NCc3ccc(F)cc3)oc(=O)c3ccccc23)cc1,n
Clc1ccc(-c2noc3ncnc(NCCCN4CCN(c5ccccc5)CC4)c23)cc1,11.2µM
COc1ccc(CN2CCCC(CNC(=O)NC(C)C)C2)cc1O (stereo not drawn),n
Cc1nc(-c2cccs2)cc([C@H]2CN3CC[C@H]2C[C@@H]3COC(=O)Nc2ccc(C(C)C)cc2)n1,7.08µM
COCC1CN(C(C)=O)CC12CCN(Cc1sccc1C)CC2 (stereo not drawn),n
CN1CCN(Cc2nc(C3(O)CCN(C4COC4)CC3)cs2)CC1,n
CCc1ccc(-n2c(=O)c3cccnc3n2CC(=O)Nc2cc(F)ccc2F)cc1,5.01µM
SMILES,Pf Dd2 inh
COC(=O)C1=C(C)NC(=O)NC1c1ccccc1OC (stereo not drawn),n
O=C(c1ccccc1OCC1CCCN(Cc2cccs2)C1)N1CCCC1 (stereo not drawn),n
CC(=O)Nc1cccc(-c2cnc3[nH]cc(CC(=O)N4CCOCC4)c3c2)c1,n
Cn1cc(-c2ccccc2F)c2nc(COc3ccccc3)cn2c1=O,n
O=c1c2ccccc2nc(/C=C/c2cccc3ccccc23)n1-c1ccccc1Cl,n
Cc1ccc2c(CN3CCN(Cc4ccccc4Cl)CC3)cc(=O)oc2c1,n
O=C(Cn1cccc1-c1nc(-c2ccccc2)no1)NCc1ccccc1Cl,10µM
CCOc1ccc(CN2CCC(c3nnc(Cn4cncn4)n3C)CC2)cn1,n
COc1ccc(CCNC(=O)Cn2cccc2-c2nc(-c3ccc4c(c3)OCO4)no2)cc1OC,n
O=C(c1ccc(F)cc1)N1CCC2(CC1)NC(=O)N(c1ccccc1Cl)N2,n
CSc1nc2c([nH]c3ccccc32)c(=O)n1-c1ccc(C)cc1,n
O=C(Cn1cccc1-c1nc(-c2ccc(F)cc2)no1)N1CCN(c2ccccc2F)CC1,n
CCC(=O)N1[C@H]2CC[C@@H]1c1cnc(-c3ccc(F)cc3)nc1C2,n
COc1ccc(-c2noc([C@@H]3Cc4nc[nH]c4CN3Cc3cccs3)n2)cc1,n
O=C(c1ccccc1OCC1CCCN(Cc2nccs2)C1)N1CCCC1 (stereo not drawn),n
COc1ccc(CNC(=O)C[C@@H]2CCNC[C@@H]2Cc2cc(CC3CCCCC3)on2)cc1,11µM
CCCS(=O)(=O)N1CC[C@@H]2COCCN(Cc3ccccc3)[C@@H]2C1,n
COCCn1c(C)cc(C(=O)N2[C@H]3CC[C@@H]2c2cnc(-c4ccc(F)cc4)nc2C3)c1C,11.2µM
O=C(NC1CCCC1)C1CCCN(c2nc(-c3ccccc3)nc3c2CCC3)C1 (stereo not drawn),n
CN1CCCCCC(O)c2cc(C(=O)NCCN3CCOCC3)ccc21 (stereo not drawn),n
Cc1noc(C)c1-c1cc2c(c(-c3cccnc3)c1)C(=O)N(C)C2,n
CNC(=O)C1CCN(C(=O)N2CC(C)Oc3ccc(C)cc32)CC1 (stereo not drawn),n
COCC1CN(C2CCC2)CC12CCN(C(=O)C1CC1)CC2 (stereo not drawn),n
Cc1cc(CN(C)c2cc(C3CC(N)C3)nc(N)n2)no1 (stereo not drawn),n
